Data reported in PubChem BioAssay AID1159580 (chemical genetic matrix, 2015).
In all, about 5,500 compounds went through this assay and about 2,000 (36%) were called active. Another 18% or so got no clear call; they are omitted. No stated cut-off is given here; in the data, active means normalized growth mostly below about 0.91 (no sharp cut-off); inconclusive means no clear call, values can overlap the other calls; inactive means mostly above about 0.92. The list shows a part of the results.

Experiment: chemical genetic growth profiling, strain panel (AID 1159580);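 further: tested at 20 µM; growth read once vehicle control cultures reached saturation at 30 °C; 1 = growth at the plate median or of vehicle wells; lower values mean less growth of the strain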
Details: S. cerevisiae deletion strains, growth OD

Measured: normalized growth

C[N+](C)(C)CCCCCCCCCC[N+](C)(C)C
inactive: locus YAL013W, strain DEP1, hits give low values 1 | locus YAL040C, strain CLN3, hits give low values 1 | locus YCL061C, strain MRC1 (second series), hits give low values 1 | locus YDR150W, strain NUM1, hits give low values 0.989 | locus YDR363W, strain ESC2, hits give low values 1.02 | locus YER002W, strain NOP16, hits give low values 0.995 | locus YGR229C, strain SMI1, hits give low values 1.04 | locus YHR030C, strain SLT2, hits give low values 0.973 | locus YHR079C, strain IRE1, hits give low values 1.01 | locus YJL095W, strain BCK1, hits give low values 1 | locus YJR066W, strain TOR1, hits give low values 0.963 | locus YLR113W, strain HOG1, hits give low values 1.01 | locus YMR307W, strain GAS1, hits give low values 0.998 | locus YNL175C, strain NOP13, hits give low values 1.01 | locus YNL183C, strain NPR1, hits give low values 0.948 | locus YNL197C, strain WHI3, hits give low values 1.03 | locus YNL224C, strain SQS1, hits give low values 0.983 | locus YOR083W, strain WHI5 (second series), hits give low values 0.95 | locus YOR231W, strain MKK1, hits give low values 0.995 | locus YPL055C, strain LGE1, hits give low values 1.02 | locus YPL256C, strain CLN2, hits give low values 1.12
